Source: the supplement of paper PMC10681739

Legend:
RUNX1 [1] = molecular target: RUNX1 (UniProt Q01196); test: RUNX1 binding intensity (PBM fluorescence), RUNX1 alone (arbitrary fluorescence units); higher = stronger binding; settings: RUNX1 concentration 2 nM; ETS1 concentration 0 nM
Protocol: (§1)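 Cooperative gcPBM on 36-bp genomic probes with neighbouring ETS1 and RUNX1 sites. Recombinant human RUNX1 (2 nM) was incubated alone or with ETS1 (25 nM) and detected with anti-RUNX1 antibody plus Alexa488 secondary. Values are medians over 4 replicate spots; the RUNX1+ETS1 data were normalised to the RUNX1-only data. The probes sit in constant array flanks that are not printed.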

RUNX1 [2] = molecular target: RUNX1 (UniProt Q01196); test: RUNX1 binding intensity (PBM fluorescence) in presence of ETS1, normalised to RUNX1-only experiment (arbitrary fluorescence units); higher = stronger binding; settings: RUNX1 concentration 2 nM; ETS1 concentration 25 nM
Protocol: as §1

ETS1 = molecular target: T1, ETS1 (UniProt P14921); test: ETS1 binding intensity (PBM fluorescence) in presence of RUNX1, normalised to ETS1-only experiment (arbitrary fluorescence units); higher = stronger binding; settings: ETS1 concentration 1 nM; RUNX1 concentration 25 nM
T1 sequence: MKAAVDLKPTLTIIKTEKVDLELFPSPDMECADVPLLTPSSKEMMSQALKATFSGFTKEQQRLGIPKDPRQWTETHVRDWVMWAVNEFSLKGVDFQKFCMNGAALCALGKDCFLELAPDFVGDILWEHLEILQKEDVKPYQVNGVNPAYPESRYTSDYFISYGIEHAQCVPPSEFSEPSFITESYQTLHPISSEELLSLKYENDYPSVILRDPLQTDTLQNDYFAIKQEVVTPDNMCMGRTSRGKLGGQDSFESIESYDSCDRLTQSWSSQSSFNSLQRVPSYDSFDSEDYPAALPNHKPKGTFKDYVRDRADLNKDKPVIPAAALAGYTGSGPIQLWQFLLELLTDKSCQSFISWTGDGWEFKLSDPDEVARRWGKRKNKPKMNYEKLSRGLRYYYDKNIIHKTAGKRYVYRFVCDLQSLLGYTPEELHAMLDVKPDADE
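Throughout, for RUNX1 binding intensity (PBM fluorescence) in presence of ETS1, normalised to RUNX1-only experiment: Full-length recombinant human ETS1 or RUNX1 bound to double-stranded 36-bp genomic probes on microarrays, detected by protein-specific primary antibody and Alexa488 secondary, spot fluorescence as median of four replicate spots.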
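Throughout, for RUNX1 binding intensity (PBM fluorescence), RUNX1 alone: Full-length recombinant human RUNX1 bound to double-stranded 36-bp genomic probes on a high-density microarray, scored as Alexa488 fluorescence per spot via anti-RUNX1 antibody, median of four replicate spots.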

Chain of RUNX1 (Q01196 whole entry): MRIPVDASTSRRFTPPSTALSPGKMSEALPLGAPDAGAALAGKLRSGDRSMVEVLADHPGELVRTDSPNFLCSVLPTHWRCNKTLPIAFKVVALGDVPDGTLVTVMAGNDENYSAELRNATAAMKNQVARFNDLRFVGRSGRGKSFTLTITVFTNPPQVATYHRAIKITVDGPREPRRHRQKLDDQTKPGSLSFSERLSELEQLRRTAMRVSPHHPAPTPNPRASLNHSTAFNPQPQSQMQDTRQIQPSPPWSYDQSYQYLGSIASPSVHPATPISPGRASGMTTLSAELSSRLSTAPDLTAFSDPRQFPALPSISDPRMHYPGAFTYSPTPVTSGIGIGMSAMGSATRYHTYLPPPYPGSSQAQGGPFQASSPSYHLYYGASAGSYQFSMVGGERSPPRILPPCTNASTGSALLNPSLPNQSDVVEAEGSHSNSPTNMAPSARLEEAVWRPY

Sequence	RUNX1 binding intensity (RUNX1 [1])	RUNX1 binding intensity (RUNX1 [2])	ETS1 binding intensity (ETS1)
CCATTTCCCGCCTACCGACCTGCTGCACCGCACGGA	1430	3390	
TACCTAGACCCTTTCCGCCCTTACCGCGGCCAGACA	1210	1410	
CCCACTTCCTGTCCCTGCATGCTGTGGGGCAGGCAG	784	2420	1570
TTTGTTGTTCCGGGTGCGAGGCGGCCGCAGCTTCCA	1090	1180	
GGGGGAGCAAGCGCCTTCCGCGGTCGCTGGGGGGAG	939	812	
GGCGGTGCACTCTGGGAAATGTGGTTTTCGCGGCGC	1090	1500	
AGGTTTTGAAAGAGGAAACCACATACCCGAAAACCA	1030	1160	2030
AGAGGCAGCTTCCGGAGACTGCTCTGTGGCCAGTTT	711	1310	1070
GCCCCTTTTTCCTGGGATGAGCGGTTAGCGGAGGGG	1090	1080	
CCCAGAGCTTCCGATTGGCTCTTCTGTGGTGGCGGG	1010	1170	
TAAGCAGGGAATAGAGGAAGTGGTTTTGTCTCAGGC	779	1780	7880
ACCCTACTTCCGTTGCTGTGTTGCGGAGGTGACCTA	844	1700	1240
TTACTTCCTGAGGGTGCACAGGCTGTGGTCGTCTAT	760	2070	
AACTGTCTCTACCCAGGAAGTGGTTTTATTTAAAAG	1020	2190	14900
AGGAAACCACAAGTTATTCCCTGCAAAGGTCTTGAT	3320	6430	
CCAGTGCAGAAACATCCCTCCTGCCGCAGCTTTGTC	1020	896	
GTTGAAATTGAGCTTCCGTTGGTGGTTAACCCTCTG	894	1310	921
AACAGACAGGATGTGGCCTCTGCCAAAACCACCATC	869	2310	
TCTCGTCCGGTCCTTGCTCCCCCTCCCCGCAGCGCT	1090	1980	790
CTGTCCGCTACATCCGGGACCTGCGGGACCGCCGAT	823	2300	2430
CCAACGAGCACTTCCGCTTCCCGCAGCTCCAGCGGC	914	2650	4270
GCTCGGAAATACCAATATTGGGCTGTGGTATTTGAA	911	953	626
AGCCTTAATTACCCGGAAGTGCGGTCCCAGGGACTT	768	1710	12200
TGTCGTACATTTCCGCCTTGTGGGCACAATCTGATT	971	1950	1280

Sequence	RUNX1 binding intensity (RUNX1 [1])	RUNX1 binding intensity (RUNX1 [2])	ETS1 binding intensity (ETS1)
GAGGACGCGGAAGTCCTTCTTGCGGGGCGGAGCTAG	664	890	840
CCGGTCCTGACCGGAAGCGGTAACCGTCACTCCTTC	703	7940	29000
ACCCCAGGTACCGGAAGACCACAATTCCCAGGAGTC	1020	1880	3710
GCTGTCCGTTTCCGAGATGTTAATGCGGGATCTTGC	920	988	402
CCCCTCAGCTTCCGGGTGCTGCGGCCGCGGCCGAGA	827	1980	999
GGGGAACGGAAGCTGCTGTCGTTACTGGCGGTTGTA	767	929	1320
GTCACCATTTCCGGGCCTCCGCGGTGTCCCCACCCC	1040	2900	2870
TGACTAAGACCGGAAGAAACCACAAAAACACAAAAA	2700	4540	6730
CCGGTCCGCTCGCCGGAAATGCGGGCTCTCCTGCCG	815	1240	10400
GCGAAAGGAACTTCCTTTGCATGCGGTCAGAGTGCT	892	2490	2280
ACGTGATGGCAGTCTTCCTGCCCACAAGTTCTGGTC	1250	1440	486
GAAGGCGGTTCCGGTTCGCGGCGGTTCCCGGGTTTT	794	1820	466
AACCTCCGACTTCCGGCCGCGCAGCGGTGGGCTGAG	678	1970	4280
GGGATCTACTTCCTCTCTCGGCCGCGGCCGCAGCAC	792	1730	1150
CTACAGGAAGTTCGAACTGGGCGGAGCCCACCGCAG	658	1120	1950
CCCACCCTCGCCGGAAGCCGAGCGGTTTCTACATCA	1110	1540	3600
CCCAACCATTTCCGCCACACCTCCAACCCACTGCCG	2030	4660	542
GGGCCCACATCCGGCGCGCGCAACCGCAGCCTACTG	2530	13100	6540
ATGGGTACAGGATTTCCTTTTGTGGTGATGAAAATG	913	1200	1030
CCCTCTCTTCTTCCTCCCCCACCACAAAAGTCACAG	2440	2280	641
ATACTGAGTCATTTCCTGTGGTGTTATTGTGTTGTA	993	1570	2500
TGGCTGCCACTGAGAGGATGTGGTGACAGAGGTGGG	693	886	4350
ACGTCTGTTTCCTGTGATTGAAACCGCAAGAAGAAG	4510	18500	2250
GTCACAGGAAAGAAGGAGCCTCGCCTTAACCGCACC	1170	1310	2930

Sequence	RUNX1 binding intensity (RUNX1 [1])	RUNX1 binding intensity (RUNX1 [2])	ETS1 binding intensity (ETS1)
CAGACAGGAGGCGGATGTGGGTGGCGCAGAATGAGC	688	1920	2250
AATGATTACCTAACAGGAAAACCACATTGGTCATTT	1180	1130	3100
CTTGCCACACTTCCTCTTGTTTTGAACCACTATATT	2620	4740	641
AATCATCAGGGAAATGCAAATCAAAACCACAATCAG	1480	1300	1200
CCATTCACGGGCTTCCGCGGTGTCCCCACCCCCTAA	1080	1160	760
CCTACACTTCCCAGAGAACCTAGCGGTTACGCCAAC	1340	1560	505
GAAAGACAGGATGTGGGATAGATCTCAACCACCTTT	817	4740	4970
GTGCCTCACCGCTTCCGGCGCTGCGGGATGACGTCA	786	7320	4720
ACAAGGAGGAAAAGGAAATGAACCACGAATAGCAAA	817	948	1160
CAAGGGAACATCCTTAAACAGCTTGTGGTATTGCTG	878	1060	1060
TGGCTTTGCAGAAGGAAGCTGTGGTTTCTGGTCTTC	869	1010	3340
TGAGGAGAGCGAGGAAGTGGTTTTCTCTTCGCACAG	746	948	1080
GAGGCGTTTCCGCCTCCTTTTCGCGGTTGCCTTCTC	1060	2790	761
AACATCCGGTTCCCGGTTCTGCCCCCTACCGCAGCT	917	3920	5870
AGGCTCATTTCCTGTTTTCATGTGGTTTAGAGAAAA	1320	3930	5130
GACTCTTCCGGCCCAGAGCTTTCGGAGTGCGGTTGC	858	2130	704
CGTGTGGGAGGCCGGAAGTTGCGGCTTCATTACTCG	845	2710	51000
GCACCGTCTACCCGGAAGTTGTGGGCTGGGAGGGAT	813	1430	9990
GTTCCTAGGCAGGCAGGATGTGGCTATAAGCTACAT	819	1150	6220
GGAGCGCGCCGGAAACGCGCGGCTGCGGCCCGGGAG	722	1320	4330
TGCATGTGCAGCAGAGGAAACCACAAGTTATTCCCT	1110	1600	1560
GGCAAACAGGAAACACTCCCAGGGCTGTGGGCTCCT	727	1150	1790
CCAGACCCGGCGGAACTACCGTGCCCACAAGGCAGC	876	894	564
AACTAGGCTTTTCTTTCCTGTGGTCCTTAAGGAGGC	929	1020	329

Sequence	RUNX1 binding intensity (RUNX1 [1])	RUNX1 binding intensity (RUNX1 [2])	ETS1 binding intensity (ETS1)
GATCTTCCTGCAACCCCCCGAGACAACCACCGAACA	1090	1400	887
GCTGACCCGGAAGCGCTCGTGACCACCATCTCCGAC	912	1370	2590
GACATATCCTGCATTCTCAGAAAAACCACAGGCTAG	1290	2000	1050
CTTTCGGGGGCGGAAGTTGCGGTGCATTGTAGGTTC	955	2800	20000
ATCTCAACTAGGAAATGTTTTTGTGACCACAAAGGG	958	949	2310
CTCTTCCTGCCTGTCCGTGGCTGGTGTGGTTTGCGT	958	2670	616
CCCGGAAACTCAACTGCCCACTGCTGCGGCCGCCAT	1070	1090	708
AACTAAGTGCAGGGGAAGTTGTGGTTATTTTTTACC	1270	1760	3360
TGAGAGTAAAAAGGATGTGGTTTCCTTTCATTTTTT	927	2430	6790
TTTTGCCCAACAGGATGTGGTTTCTAAAGCAGACGG	1290	18500	31600
GCGGGCAGGATCTTCCTGTGGTTTGCCTTGCCCACT	904	2190	653
TCCACATCCTGCTCCTCGGGTTTGCGGCGAGGACTC	809	2660	1010
AAGAGGAAATAAATACCAGAGTGAACCCACAAACCT	892	903	943
CTCCAGGGACAACCCGGAAACCACATTGCCCAGCGT	982	1500	6990
TCAAGAAAACAGGAAACTCTCAAAACCAAGTTCTGA	773	931	1830
TCGGAGACGGCGAAAGGAAACCGCAAGGAGGCCACC	4180	9290	2820
TTTTTTCCGCCTGTAGGGTCACATTGTGGTTGATTG	1000	1790	725
GCACTGTGGGAGGAAGTGGGTATGTGGTGAGCTCTT	856	1560	4990
AATATCCTGTATGTCATGCTTAAAAAGCCACAAAAC	875	2050	1070
TCTTCAGGCGTCTTTCCGGTGGTGGTCGTTTTTGCT	905	1390	1330
GACTTCCTGTTGAAGATTGGCCTCTGCGGTACCACG	2700	9740	2350
CGGGACACAGGAAGCCGTTGTGGGGCCCCGGGGCCA	711	982	1970
